Assay outcomes (PubChem)
TDP1 cell CPT: growth inhibition of DT40 Tdp1-/-;hTDP1 cells with camptothecin (screen for TDP1 inhibitors). chicken DT40 Tdp1-/-;hTDP1 cells + 20 nM CPT, ATP luminescence, 48 h. Potency, µM (doses to about 46.2 µM), without a hit: at the top dose activity change, negative = growth inhibition, usual class: inhibitors. 12% of 420,000 active. AID 686979; also: % is scaled to controls: 0 for no effect and ±100 for the full control effect; nearly all actives have a fitted effect of over 55% in size
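Chicken DT40 Tdp1-/- cells complemented with human TDP1, 400 cells/well, exposed to compounds plus 20 nM camptothecin for at least 48 h at 37 C; viability read as ATP content by CellTiter-Glo luminescence.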
HT1080-NT tox: kills 2HG-producing HT-1080-NT fibrosarcoma cells | 1.6% of 360,000 active | Potency, µM (doses to about 46.1 µM), inactives show top-dose activity, negative = less viability, hits mostly cytotoxic | HT-1080-NT fibrosarcoma viability, CellTiter-Glo ATP luminescence, 48 h;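 also: NT is the 2HG producing partner of a matched IDH1 knockdown line; 0% = DMSO-treated cells and -100% = media-only wells without cells; nearly all actives have a fitted effect of over 55% in size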
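A 48-hour cytotoxicity screen used HT-1080-NT cells plated 2 hours before compound delivery. ATP-based CellTiter-Glo luminescence measured viability, normalized to DMSO and no-cell controls.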
DT40 TDP1 no CPT: qHTS for Inhibitors of human tyrosyl-DNA phosphodiesterase 1 (TDP1): qHTS in cells in absence of CPT. DT40 Tdp1-/- hTDP1 cells, no CPT, ATP luminescence, 48 h. Potency, µM (series often up to 46.2 µM), for the others: at the top dose activity change, negative = growth inhibition, usual class: inhibitors. 15% of 420,000 active; also: % is scaled to controls: 0 for no effect and ±100 for the full control effect; nearly all actives have a fitted effect of over 55% in size
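DT40 Tdp1-/-;hTDP1 cells, no CPT (DMSO vehicle only), 400 cells/well; compounds pin-transferred; ≥48 hr, 37 °C; CellTiter-Glo 30 min RT dark, luminescence read.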
HT1080 IDH1KD tx: HT-1080 IDH1 knockdown cell toxicity (counter line). 2% of 360,000 active. HT-1080 IDH1 knockdown viability, ATP luminescence, 48 h. AID 686971. Potency, µM (top dose mostly 46.1 µM), for inactives: at the highest dose activity, negative = toxicity, most hits filed as cytotoxic;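 also: 0% = DMSO wells and -100% = cell-free medium wells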
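Knockdown cells (IDH1KD HT-1080) received compounds 2 h after plating at 750 cells/well and were kept 48 h at 37 °C in 5% FBS RPMI. A CellTiter-Glo luminescence read gave % activity for curve fitting.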
HepG2 tox: kills HepG2 cells in TGF-b inhibitor counter-screen. HepG2 CAGA-GFP viability, ATP luminescence, 18 h. Potency, µM (titrated, usually from 46.1 µM), for inactives: at the highest dose activity change, negative = cytotoxicity, hits mostly cytotoxic. 0.76% of 410,000 active. AID 588856
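HepG2 CAGA-GFP cells (1000/well, DMEM with 1% FBS) received compound, then TGF-beta at 500 pg/mL final, and were incubated 18 hours at 37 degrees C. Viability was read by CellTiter-Glo luminescence. Media-only wells were set as complete cell-killing and DMSO as no toxicity.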
TGFb inhibitor: inhibitors of TGF-b signaling; HepG2 CAGA-GFP TGF-b/SMAD3 reporter, GFP fluorescence, 18 h; TGF-beta stimulated, 500 pg/mL final; Potency, µM (doses to about 46.1 µM), for inactives: at the highest dose activity, negative = inhibition, usual class: inhibitors; 1.2% of 410,000 active; AID 588855; also: % is scaled to controls: 0 for no effect and ±100 for the full control effect; nearly all actives have a fitted effect of over 65% in size
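First, reporter cells (HEPG2 CAGA-GFP) rested 2 h at 37 degrees C. Next, compounds were pinned in and TGF-beta added to 500 pg/mL final. After 18 h, GFP was imaged per cell and summed per well.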
* hit, by the source's call; ? = inconclusive; nt = not tested or not shown; [ ] = dose if it differs, or a comment. Rows were chosen to be rich in hits. Some 17% of all compounds tested hit in one or more screens of this group. Calls follow the shape of the dose curve; as a rule, active = well fitted curve in the direction sought with a large enough effect; inconclusive = small, poorly fitted or top-dose-only effect, or another doubt; inactive = no such curve, though single readings can be large; an effect the other way counts as inactive or inconclusive. Potency is read from the fitted curve at half-maximal effect.

SMILES	TDP1 cell CPT	HT1080-NT tox	DT40 TDP1 no CPT	HT1080 IDH1KD tx	HepG2 tox	TGFb inhibitor
CCCC(=O)NC(c1ccc(Cl)cc1Cl)c1ccc2cccnc2c1O (stereo unspecified)	4.1µM*	?	4.6µM*	8.2µM*	-18%	?
O=C(CC1N=C2c3ccccc3N=C(SCC(=O)Nc3ccc(F)cc3)N2C1=O)NCc1cccs1 (stereo unspecified)	?	nt	?	nt	-3%	15%
CCCn1ncc(CN2CCN(Cc3ccc(C)o3)C(CCO)C2)c1C (stereo unspecified)	1%	17%	0%	0%	-1%	1%
C=C1[C@H]2O[C@H]2[C@@H](OC(C)=O)[C@@]2(C)[C@@H](OC(C)=O)C[C@@H](OC(C)=O)[C@@](C)(O)[C@@H]2[C@@H](OC(C)=O)[C@@]2(O)[C@@H](C)C(=O)O[C@H]2[C@H]1Cl	-7%	16%	-15%	10%	1%	14%
O=C(NC(NNc1ccc([N+](=O)[O-])cc1)(C(F)(F)F)C(F)(F)F)c1ccc(F)cc1	23µM*	-17%	18µM*	-8%	-24%	?
COc1ccc(CC(=O)N(CC2CCCO2)c2nc3ccccc3s2)cc1 (stereo unspecified)	?	-2%	13µM*	-1%	-18%	2%
Cc1cc(C)c(-n2c(SCCS(=O)(=O)c3ccc(F)cc3)n[nH]c2=O)c(C)c1	26µM*	?	23µM*	18µM*	-10%	-12%
COc1ccc(/C=C/C(=O)Nc2sc3c(c2C(N)=O)CCCC3)cc1	5%	nt	-17%	nt	-24%	3%
COc1ccc(C2=NOC(C(=O)NCc3cccs3)C2)cc1 (stereo unspecified)	5.2µM*	?	2.9µM*	5.2µM*	2%	9%
CC(C)c1ccc(CC(=O)N2CCC2(C)C(=O)NCC(C)(C)C)cc1 (stereo unspecified)	?	1%	23µM*	-18%	-25%	12%
Cc1csc(NC(=O)CSc2ccc3nnc(CCNS(=O)(=O)c4ccccc4)n3n2)n1	0%	6%	?	-6%	8%	12%
Clc1cccc(-c2noc3ncnc(Nc4ccc5c(c4)OCO5)c23)c1	-28%	0%	?	0%	2%	13%
CCCCN1C(=O)C(C(=O)OCC)CC2=C1CCCC2=O (stereo unspecified)	-2%	15%	-7%	6%	2%	-8%
CSc1ccccc1C(=O)N1CCCCC1	-15%	3%	-19%	6%	1%	7%
Cc1c[n+](CC(=O)c2ccccc2)cs1	-10%	21%	-17%	15%	8%	-6%
OCc1ccccc1O	13%	nt	-5%	nt	nt	nt
Cc1cc(/C=C/c2c(C)cnc3ccccc23)ccc1N(C)C	8.9µM*	nt	8.9µM*	nt	-66%	?
Cc1onc(-c2c(F)cccc2Cl)c1C(=O)N1CCCC1	3%	11%	8%	10%	3%	0%
Cc1cccc(C)c1OCC(=O)N(Cc1ccc(Cl)cc1)C1CCS(=O)(=O)C1 (stereo unspecified)	?	-2%	?	-5%	-7%	2%
COc1ccc(-c2cn3nc(N4CCC(C(=O)NCc5cccc(Cl)c5)CC4)sc3n2)cc1	?	nt	-29%	nt	-3%	0%
CCOc1cccc(-c2c(C(=O)N/N=C(\C)c3ccccn3)nnn2-c2nonc2N)c1	2.3µM*	?	1.6µM*	?	-13%	-16%
CCOC(=O)c1oc2nc3c(cc2c1N)CCCC3	7%	-15%	-30%	-15%	-40%	-32%
COc1ccc(NC(=O)CSc2nc(-c3cccs3)cc(C(F)(F)F)n2)cc1OC	4.6µM*	nt	2.3µM*	nt	-8%	?
Cc1ccc(NCCC(=O)c2ccccc2)cc1Cl	10µM*	-11%	15µM*	-7%	-22%	0%
Cc1noc(C)c1S(=O)(=O)Nc1ccc(C#N)cc1	-3%	0%	8%	6%	-1%	-1%
SMILES	TDP1 cell CPT	HT1080-NT tox	DT40 TDP1 no CPT	HT1080 IDH1KD tx	HepG2 tox	TGFb inhibitor
COc1ccc(-c2c(C(=O)c3ccc(Br)cc3)[nH]c(N)c2C(=O)c2ccccc2)cc1OC	?	24%	21µM*	?	nt	nt
CC(CCN1C(Nc2ccccc2)=NC[C@@H]1C)c1ccccc1 (stereo partly specified)	23µM*	6%	12µM*	13%	2%	10%
COc1ccc(NC(=O)Nc2cccc(Cl)c2Cl)c(OC)n1	-4%	-5%	-21%	?	2%	-21%
Cc1nn(C)cc1CN1CCOc2ccc(C(C)(O)COc3ccccc3)cc2C1 (stereo unspecified)	25%[9.04 µM]	nt	-19%	nt	nt	nt
OC1CCN(Cc2cccc(Oc3ccccc3)c2)CC1	23µM*	-3%	?	-19%	-12%	-13%
CS(=O)(=O)N1CCN(C(=O)c2ccccc2F)CC1	8%	10%	2%	5%	-27%	-1%
Cc1cc2nc(-c3cc(NC(=O)c4cc5ccccc5o4)ccc3Cl)oc2cc1C	?	nt	16µM*	nt	-36%	-22%
Cc1ccc(NC(=O)c2ccc(-n3c(C)nnc3C)cc2)cc1F	-23%	nt	-30%	nt	-4%	0%
COc1ccc(CC(=O)NCc2cccs2)cc1	23µM*	-20%	15µM*	?	-23%	-3%
Cc1cccc(NC(=O)c2cccc(N3C(=O)C4C5C=CC(C6CC56)C4C3=O)c2)c1 (stereo unspecified)	?	-5%	15µM*	-17%	-2%	-21%
CC1CCc2onc(C(=O)N3CCN(c4cccc(C(F)(F)F)c4)CC3)c2C1 (stereo unspecified)	?	nt	?	nt	-26%	?
COc1ccc(-c2nc(S(=O)(=O)c3ccc(C)cc3)c(N3CCCCC3)o2)cc1	-26%	nt	?	nt	-12%	-11%
CCOC(=O)c1c(NC(=O)c2cc(OC)c(OC)c(OC)c2)sc2c1CCCC2	7%	nt	3%	nt	-3%	6%
CC(=O)OCC(=O)C12OC(C)(C)OC1CC1C3CC=C4CC(O)CCC4(C)C3CCC12C (stereo unspecified)	?	-9%	?	-7%	-7%	-9%
CCc1ccc(NC(=O)CNC(=O)Cn2c(C)cc3ccccc3c2=O)cc1	-1%	nt	-2%	nt	0%	5%
